# High-throughput results as filed in PubChem.
# Rows were chosen to be rich in hits. Some 4.6% of all compounds tested hit in one or more screens of this group.
# D1 antagonist – blocks dopamine activation of the human D1 receptor; P21728; HEK293 TREx D1 cells, calcium flux, dopamine EC80; active compounds read low; activity change, negative = inhibition, % at 10 µM; 360,000 compounds, 3.2% hits; in the data active means activity change below about -30%; further: on the % scale 0 is the no-effect control and ±100 the full control effect
#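 Using tetracycline-induced force-coupled D1 Hek293 cells and a calcium dye, signals were followed for 180 s after compound, then for 180 s after EC80 dopamine, to detect inhibitors.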
# D1 potentiator – potentiators of human D1 dopamine receptor. potentiation, % at 10 µM. HEK293 TREx D1 cells, calcium flux, dopamine EC20 potentiation. AID 504651. 360,000 compounds, 0.036% hits; in the data active means potentiation above about 30%; further: 0% is about no effect
# TRHR agonist – agonists of human TRH receptor; P34981; TRHR cells, calcium flux fluo-8, FDSS agonist mode; activation, % at 2 µM; 360,000 compounds, 0.18% hits; AID 493084; further: 0% is about no effect
# Target sequence (P34981 whole entry, looked up): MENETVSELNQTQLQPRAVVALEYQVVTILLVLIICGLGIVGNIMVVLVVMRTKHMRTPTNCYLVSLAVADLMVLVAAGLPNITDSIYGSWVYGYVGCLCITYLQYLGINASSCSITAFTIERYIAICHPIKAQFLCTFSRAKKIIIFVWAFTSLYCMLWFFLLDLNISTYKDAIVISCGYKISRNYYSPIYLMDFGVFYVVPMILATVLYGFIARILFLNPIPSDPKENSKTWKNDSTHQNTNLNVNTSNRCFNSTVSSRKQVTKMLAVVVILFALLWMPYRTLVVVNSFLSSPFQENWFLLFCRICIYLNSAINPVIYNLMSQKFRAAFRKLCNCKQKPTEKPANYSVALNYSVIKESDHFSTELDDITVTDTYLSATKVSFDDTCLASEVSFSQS
#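 Agonist-mode FDSS calcium read (Ex 480/Em 530, 1 s cycles) in 1536-well TRHR cells with fluo-8 dye, after 10-cycle baseline and 23 nL compound addition; TRH at EC20 (10 nM final) added afterwards for the enhancer phase.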
# TRHR enhancer – TRH receptor (human) allosteric enhancement; TRHR cells, fluo-8 calcium fluorescence, EC20 TRH enhancement; enhancement, % at 2 µM; 360,000 compounds, 0.66% hits; in the data active means enhancement above about 30%; further: 0% is about no effect
#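 TRHR-expressing cells loaded with fluo-8 calcium dye were read kinetically (ex 480/em 530) during compound addition, then stimulated with an EC20 of TRH (10 nM final). Enhancement of the Gq-mediated intracellular calcium response was scored.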
# D1 agonist – human D1 receptor agonism. P21728. HEK293 T-REx D1 cells, calcium flux, agonist mode. activation, % at 2 µM. 360,000 compounds, 1% hits. AID 504660; further: 0% is about no effect
#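 Agonism was scored from calcium flux recorded over 180 s (1 read/s) after pintool compound addition, following a 10-cycle baseline. Cells were inducible force-coupled HEK293 TREx D1, plated overnight at 30 C and loaded with no-wash calcium dye.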
# * = called active by the depositor; · = no result given; ! = a repeat was not active. Unless noted, no stated cut-off is given here; in the data, active means activation above about 30%; inactive means the rest.
SMILES,D1 antagonist,D1 potentiator,TRHR agonist,TRHR enhancer,D1 agonist
O=C(CSc1ccccc1F)NNC(=O)c1ccncc1,5,3,0,5,1
Cc1cc2c(s1)c1cnn(Cc3cc(OC(F)(F)F)ccc3F)c(=O)c1n2C,-14,6,0,-9,3
CC(=O)Nc1ccc(C2Nc3c(C)cc(C)cc3-c3cc(C)nn32)cc1 (stereo unspecified),-26,1,2,3,7
COc1cc(C2C(=O)N(C3CCCCC3)CC(=O)N2CCc2ccccc2)ccc1OC(C)C (stereo unspecified),-5,1,-1,6,-5
CC(c1ccccc1)N1C(=O)c2ccccc2C1(O)Cc1ccccc1 (stereo unspecified),-74*,-1,-1,-2,2
O=C(c1ccco1)N1CCN(c2nc(-c3ccc(F)cc3)cs2)CC1,-42*,-6,0,3,2
CCOC(=O)c1c(NC(=O)COC(=O)C2CCC2)sc(C(=O)N(C)C)c1C,-46*,-9,0,1,3
CN1C(=O)c2cccc3c(S(=O)(=O)N4CCCC4C(=O)O)ccc1c23 (stereo unspecified),-38*,14,1,16,3
Cc1cc(C)c2c(c1)c(C)cc1nnc(SCC(=O)c3ccccc3)n12,10,0,0,1,-1
COCCNS(=O)(=O)c1cc(OC)ccc1OC,·,4,1,-6,0
Cc1nc2ccccc2c2nc(N)nn12,-56*,-10,-2,-8,0
O=C(NCc1cccs1)C1CCC(CNS(=O)(=O)c2cccc3nsnc23)CC1 (stereo unspecified),-2,-4,0,10,5
CCC(CC)C(=O)N1CCN(Cc2nc3ccccc3c(=O)[nH]2)CC1,-2,-2,-1,32*,2
O=C(Nc1nc(-c2ccc(Br)cc2)cs1)c1cccnc1,-2,4,0,-10,3
CCc1ccccc1NC(=O)COc1cccc(-n2cnnn2)c1,-20,·,-2,7,44*
O=C(O)/C=C/C(=O)NNC(=O)c1ccccc1Br,-41*,-9,0,-3,-1
O=C(COc1ccc2c3c(c(=O)oc2c1)CCC3)Nc1ccc(CN2CCOCC2)cc1,-2,-3,0,33*,2
Cc1ccc(/C=[N+](\[O-])c2ccc(N(C)C)cc2)c2nsnc12,-5,3,16,-3,37*
CCOC(=O)c1nnc2c(-c3ccc(F)cc3)c(C)nn2c1N,-2,0,-1,-6,2
COc1ccc(N2CC(NC(=O)c3ccc(S(=O)(=O)N4CCCCC4)cc3)CC2=O)cc1 (stereo unspecified),·,0,0,-3,1
CC(=O)Nc1ccc(SC[C@H](Cc2ccccc2)N2CCN(CCc3ccccc3)CCC2=O)cc1,-33*,-5,0,-2,7
Cc1cccc(N(C)C(=O)C2CCC(CNS(=O)(=O)c3cccc4nsnc34)CC2)c1 (stereo unspecified),-14,5,0,-2,5
CCOC(=O)c1cccc(NC(=O)CC(c2ccc(F)cc2)N2Cc3ccccc3C2=O)c1 (stereo unspecified),-1,1,0,-3,1
CCN(CC)S(=O)(=O)c1cccc(NC(=O)COC(=O)/C=C/c2cccs2)c1,-31*,-5,0,-2,19
CC(=O)Oc1c(C)cc(Cl)cc1C(=O)Nc1ccc([N+](=O)[O-])cc1Cl,-21,-10,4,-5,34*
SMILES,D1 antagonist,D1 potentiator,TRHR agonist,TRHR enhancer,D1 agonist
Cc1cccc(N2CCN(C(=O)/C=C/c3cccs3)CC2C)c1 (stereo unspecified),7,-3,0,-6,0
COc1ccc(NC(=O)CSc2nnnn2-c2ccc(F)cc2)cc1,0,0,0,0,1
Cc1ccc(S(=O)(=O)N2CCCCC2)cc1,-2,1,-1,1,1
Cc1cc(Cl)nc(-n2nc(C)cc2C)n1,-42*,-4,0,1,1
CC(=O)Nc1cc(C(=O)NCc2ccccc2)ccc1Sc1ccc(C)cc1,9,0,-1,3,-1
COc1cc(Cl)c(C)cc1NC(=O)COc1ccccc1[N+](=O)[O-],0,-4,0,32*,-1
O=C(C1CCN(S(=O)(=O)c2cccc3cccnc23)CC1)N1CC=C(c2ccccc2)CC1,-44*,-2,-1,20,1
O=C(CSc1nnc(CNC(=O)c2c(F)cccc2Cl)o1)Nc1ccc2c(c1)OCO2,-14,0,1,15,2
CC1=Nc2ccccc2/C1=C\c1nc(-c2ccccc2)oc1O,-8,-3,9,29,27
CCCCCOc1ccc(Br)cc1CSC(=N)N,26,9,0,5,30*
NS(=O)(=O)c1ccc(NC=C2C(=O)OC3(CCCCC3)OC2=O)cc1,6,0,0,33*,11
O=C(NC1CCCc2ccccc21)c1cccc(Br)c1 (stereo unspecified),-44*,-2,-1,-2,3
O=C(CN1CCN(C2CCCCC2)CC1)c1c[nH]c2ccccc12,-11,-1,1,2,7
Cc1ccc(NC(=O)CN(C)C(=O)COC(=O)CNS(=O)(=O)c2ccc(Br)cc2Cl)cc1,-34*,-14,8,-4,7
CCCCOc1ccc(C(=O)N(C)CC(=O)Nc2ccc(C)cc2)cc1,-2,8,-1,3,0
CCNC(=S)Nc1ccc(Cl)cc1,10,-6,0,-4,5
c1ccc(CNc2ncnc3nc[nH]c23)cc1,0,-6,0,-6,2
Cc1cccc(-n2ncc(C(=O)NCc3ccccn3)c2C2CCN(C(=O)OC(C)(C)C)CC2)c1,4,-1,-1,-5,2
Cn1c(=O)n(CC(=O)NCC2CCCO2)c(=O)c2c3c(sc21)COC(C)(C)C3 (stereo unspecified),-30*,-1,0,-5,1
COc1ccc(Nc2nc(N3CCCC3)c3ccccc3n2)cc1,-51*,-21,-1,7,6
O=C(Nc1ccc(Br)cc1Cl)c1ccc2c(=O)n3c(nc2c1)CCC3,-4,0,0,12,8
Cc1ccc(CN2CCN(CC(=O)NC(C)CCc3ccccc3)C2=O)cc1 (stereo unspecified),-2,·,-1,19,5
Cc1cccc(OCC(=O)N(Cc2cccc(Cl)c2)Cc2ccco2)c1C,-17,-1,4,-8,31*
CCCCNC(=O)c1ccc2c(SCC(=O)O)c3c(nc2c1)CCCC3,-24,-7,0,-6,6
